Activity calls are given as the source filed them. How the calls were made is not given here.
What follows are compounds tested against Protein kinase 7 (PK7), Plasmodium falciparum 3D7 (PF3D7_0213400) (UniProt Q7YTF7) (assay: inhibition of Plasmodium PK7 catalytic activity – biochemical, TCAMS antimalarial set, Kinase-Glo luminescence (AID 1159587)). Details: recombinant PfPK7, Kinase-Glo ATP depletion luminescence.
Chain of Protein kinase 7 (PK7), Plasmodium falciparum 3D7 (PF3D7_0213400) (Q7YTF7 1-343): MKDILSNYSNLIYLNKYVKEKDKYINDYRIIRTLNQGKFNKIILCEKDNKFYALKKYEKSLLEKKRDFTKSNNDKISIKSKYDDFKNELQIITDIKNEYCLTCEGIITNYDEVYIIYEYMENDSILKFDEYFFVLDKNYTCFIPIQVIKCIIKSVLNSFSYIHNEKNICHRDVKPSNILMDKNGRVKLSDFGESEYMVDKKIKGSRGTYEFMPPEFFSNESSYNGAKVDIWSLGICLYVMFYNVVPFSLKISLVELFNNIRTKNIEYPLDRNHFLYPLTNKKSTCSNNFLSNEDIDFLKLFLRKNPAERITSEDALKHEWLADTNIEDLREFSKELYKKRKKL

Structure (SMILES)	outcome
COc1cc2nc(NCc3cccc(CNC(=O)c4ccc(-c5ccc(C(C)=O)cc5)cc4)c3)nc(N)c2cc1OC	inactive
COc1ccc(CCN(C)CCCOc2ccc(NC(=O)COc3cccc4sc5ccccc5c(=O)c34)cc2)cc1OC	inactive
O=S(=O)(c1ccc(OCc2ccc(Cl)cc2)cc1)c1cc2c(cc1O)CCN(C1CCC1)CC2	inactive
O=C(Nc1ccccc1)Nc1cccc(-c2nn3c(OCC4CCCCN4)cccc3c2-c2ccncc2)c1 (stereo not given)	inactive
Cc1nnsc1C(=O)Nc1cccc(-c2cccc(-c3nc4ccc(F)cc4[nH]3)c2)c1	inactive
CN(CCCNCc1cccc2ccccc12)CCCNCc1cccc2ccccc12	inactive
C[C@@H](Nc1nc(NCc2ccccc2)c2sccc2n1)c1ccccc1	inactive
CN(C)CCCOc1ccccc1CN1CC[C@H](NC(=O)c2ccc(Cl)c(Cl)c2)C1	inactive
COc1ccc(-c2cccc(NC(=O)c3cccc(C#N)c3)c2)cc1CN1CCNCC1	inactive
Cc1nc2c(Nc3nc(-c4ccncc4)cs3)ncnc2n1-c1ccccc1Cl	inactive
Fc1ccc(Nc2ccnc3cc(-c4ccc(CN5CCOCC5)o4)ccc23)c(Cl)c1	inactive
O=C(/C=C/c1ccc(Cl)c(Cl)c1)NCCCCCN1CCC(NC(=O)Nc2ccc([N+](=O)[O-])cc2)CC1	inactive
CO/C(=C\C=C\c1cc2cc(Cl)c(Cl)cc2[nH]1)C(=O)NC1CCN(CCCc2ccccc2)CC1	inactive
COc1ccc2cc(CNCCCCCCNCc3ccc4cc(OC)ccc4c3)ccc2c1	inactive
O=C(/C=C/c1cccc(C(F)(F)F)c1)NCCCCCN1CCC(c2c[nH]c3ccccc23)CC1	inactive
